Bioassay records as filed in PubChem BioAssay.
M1 PAM = potentiates human M1 receptor response to acetylcholine; activation, % at 3 µM; P11229; AID 588819; CHO-K1 hM1, Fluo-8 calcium fluorescence, ACh EC20; 0% = ACh EC20, 100% = maximal ACh; hit rate 0.088% among 360,000; in the data active = activation above about 19%, passing the limit was not always enough
Target sequence (P11229 whole entry, looked up): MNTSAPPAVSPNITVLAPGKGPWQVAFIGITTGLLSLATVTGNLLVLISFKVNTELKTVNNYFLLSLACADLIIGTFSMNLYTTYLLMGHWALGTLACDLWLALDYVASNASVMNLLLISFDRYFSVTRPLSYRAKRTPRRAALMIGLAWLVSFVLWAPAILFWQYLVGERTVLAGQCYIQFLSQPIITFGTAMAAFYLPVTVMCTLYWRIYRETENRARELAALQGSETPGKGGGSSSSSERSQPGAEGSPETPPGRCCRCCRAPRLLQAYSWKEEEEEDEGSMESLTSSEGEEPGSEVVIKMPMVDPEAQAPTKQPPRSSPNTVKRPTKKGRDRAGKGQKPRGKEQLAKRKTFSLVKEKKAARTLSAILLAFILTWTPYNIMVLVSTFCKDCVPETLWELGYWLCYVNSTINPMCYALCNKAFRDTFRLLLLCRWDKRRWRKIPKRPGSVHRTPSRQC
CHRM1 agonist = agonists of human M1 muscarinic receptor; P11229; CHO-K1 hM1, Fluo-8 calcium fluorescence, agonist mode; 0% DMSO, 100% acetylcholine EC100; activation, % at 3 µM; hit rate 0.33% among 360,000; AID 588814;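 active = activation above the run's mean compound activation plus 3 SD, cut at about 16% in these data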;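 also: peak over basal fluorescence ratio within a 140 s kinetic read after compound addition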
M1 PAM parental = counter-screen for M1 PAMs: effect in parental CHO-K1 cells. ATP EC20, Fluo-8 calcium fluorescence; 0% at ATP EC20, 100% at ATP max. activation, % at 3 µM. hit rate 0.02% among 360,000. AID 602247;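 active = activation above the run cutoff, the mean activation of all test compounds plus 3 SD, cut at about 40% in these data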;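 also: peak over basal fluorescence ratio in a 140 s read after ATP addition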
CHO-K1 Ca antag = nonselective inhibitor or artifact in parental CHO-K1 cells. ATP-induced calcium, Fluo-8 fluorescence. inhibition, % at 3 µM. hit rate 0.6% among 360,000;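 active = inhibition above a per-plate cutoff, the plate's mean sample inhibition plus 3 SD, cut at about 24% in these data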;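 also: 0% = DMSO plus EC80 ATP and 100% = DMSO alone without ATP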
M1 ag parental = M1 agonist counterscreen hit in parental CHO-K1 cells | Fluo-8 calcium fluorescence; scaled to maximal ATP response, vehicle zero | activation, % at 3 µM | hit rate 0.48% among 360,000 | AID 602248; in the data active = activation above about 15%;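 also: untransfected CHO-K1 host cells lacking M1 receptor as counterscreen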
M1 antag = antagonists of human M1 muscarinic receptor. hit rate 1.3% among 360,000. inhibition, % at 3 µM. CHO-K1 hM1, Fluo-8 calcium fluorescence, ACh EC80 antagonist. AID 588852;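 active = percent inhibition above its own plate's cutoff, namely the mean of that plate's compound wells plus 3 SD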;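 also: peak over basal fluorescence ratio during 140 s after agonist addition; 0% = ACh EC80 plus DMSO and 100% = DMSO alone without agonist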
An asterisk follows results filed as active; ! = repeats disagree. This is a sample that favours compounds with a hit; in the whole collection about 2.3% have one here.

Results for Cc1cc(C)n(S(=O)(=O)c2ccc(C(C)(C)C)cc2)n1 ?
M1 PAM: -21; CHRM1 agonist: -9; M1 PAM parental: -10; CHO-K1 Ca antag: 12; M1 ag parental: 1; M1 antag: 55*

Results for CCC(=O)N1CCc2cc(Br)cc(S(=O)(=O)NCc3ccccc3OC)c21 ?
M1 PAM: 10; CHRM1 agonist: -2; M1 PAM parental: 9; CHO-K1 Ca antag: -6; M1 ag parental: 0; M1 antag: -24

What do the screens show for `CCCCNC(=O)C1(C)CCCCN1Cc1ccccc1-c1ccccc1` (stereo not drawn)?
M1 PAM: -25; CHRM1 agonist: -7; M1 PAM parental: 15; CHO-K1 Ca antag: -15; M1 ag parental: 0; M1 antag: 31*

How did CC(=O)Nc1cccc(C(=O)OCC(=O)NC2CCCCCCC2)c1 do in these assays?
M1 PAM: -4; CHRM1 agonist: 1; M1 PAM parental: -10; CHO-K1 Ca antag: -14; M1 ag parental: 15*; M1 antag: 5

What do the screens show for `CCCS(=O)(=O)N1CCN(CC2CC3C=CC2C3)CC1` (stereo not drawn)?
M1 PAM: -5; CHRM1 agonist: 22*; M1 PAM parental: 23; CHO-K1 Ca antag: -17; M1 ag parental: 1; M1 antag: 0

How did COc1ccnc(Oc2ccccc2)c1C(N)=O do in these assays?
M1 PAM: 6; CHRM1 agonist: -2; M1 PAM parental: -13; CHO-K1 Ca antag: 27*; M1 ag parental: 0; M1 antag: -5

How did CN(C)S(=O)(=O)c1cccc(NC(=O)c2cccc(S(=O)(=O)N3CCc4ccccc43)c2)c1 do in these assays?
M1 PAM: -19; CHRM1 agonist: -4; M1 PAM parental: 0; CHO-K1 Ca antag: 1; M1 ag parental: 9; M1 antag: 34*

How did CCOC(=O)c1cccc(NC(=O)C2CCN(S(=O)(=O)c3cccs3)CC2)c1 do in these assays?
M1 PAM: -2; CHRM1 agonist: -2; M1 PAM parental: 1; CHO-K1 Ca antag: 2; M1 ag parental: 5; M1 antag: -2

How did CC(=C/c1ccco1)/C=N/NC(=O)CSc1nnc(SCc2ccc(C)cc2)s1 do in these assays?
M1 PAM: -7; CHRM1 agonist: -9; M1 PAM parental: 5; CHO-K1 Ca antag: 5; M1 ag parental: 0; M1 antag: -4

How did CC1CCC(C(C)C)C(OC(=O)COC(=O)c2cccn2C)C1 (stereo not drawn) do in these assays?
M1 PAM: 2; CHRM1 agonist: -5; M1 PAM parental: 14; CHO-K1 Ca antag: -8; M1 ag parental: 0; M1 antag: -3

Results for COc1ccc(-c2cn(-c3ccc(OC)cc3)c3[n+]2-c2ccccc2CC3)cc1 ?
M1 PAM: -13; CHRM1 agonist: -15; M1 PAM parental: 14; CHO-K1 Ca antag: 9; M1 ag parental: 1; M1 antag: 21

How did Cc1ccc(S(=O)(=O)N(CC(=O)Nc2ccccc2C(=O)O)c2ccccc2)cc1 do in these assays?
M1 PAM: 9; CHRM1 agonist: -9; M1 PAM parental: -3; CHO-K1 Ca antag: 14; M1 ag parental: 16*; M1 antag: 2

Results for C[C@@H]1CCC(=O)N(CC[C@H](Oc2ccccc2)c2ccccc2)CC1 ?
M1 PAM: 0; CHRM1 agonist: -8; M1 PAM parental: 10; CHO-K1 Ca antag: -26; M1 ag parental: -1; M1 antag: -3

How did COc1ccc(C(C(=O)NC2CCCC2)N(Cc2cccnc2)C(=O)c2snc(C(N)=O)c2N)cc1OC (stereo not drawn) do in these assays?
M1 PAM: 3; CHRM1 agonist: -5; M1 PAM parental: 7; CHO-K1 Ca antag: -5; M1 ag parental: 1; M1 antag: 5

What do the screens show for `O=C(CSc1n[nH]c(=O)n1C1CC1)Nc1ccccc1`?
M1 PAM: 6; CHRM1 agonist: -2; M1 PAM parental: 15; CHO-K1 Ca antag: 6; M1 ag parental: 0; M1 antag: -1

Results for Cc1cc(C)c(OCCNCc2ccccc2)c(C)c1 ?
M1 PAM: 7; CHRM1 agonist: -1; M1 PAM parental: 23; CHO-K1 Ca antag: -8; M1 ag parental: 20*; M1 antag: -10

Results for Cc1ccc(S(=O)(=O)Nc2ccc(C(=O)N3CCCC3)cc2)cc1 ?
M1 PAM: 5; CHRM1 agonist: -2; M1 PAM parental: 13; CHO-K1 Ca antag: -7; M1 ag parental: 2; M1 antag: 1

Results for CN(C)S(=O)(=O)c1cccc(NC(=O)c2cccc(N3C(=O)CCC3=O)c2)c1 ?
M1 PAM: 12; CHRM1 agonist: -4; M1 PAM parental: 26; CHO-K1 Ca antag: -3; M1 ag parental: 1; M1 antag: -12

What do the screens show for `Cc1cccc(NC(=O)COC(=O)c2ccc(S(=O)(=O)N3CCCCCC3)cc2)c1`?
M1 PAM: 9; CHRM1 agonist: -3; M1 PAM parental: -21; CHO-K1 Ca antag: -1; M1 ag parental: 0; M1 antag: -12

How did CCOc1ccc(C(=O)Nc2ncccc2Cl)cc1 do in these assays?
M1 PAM: 6; CHRM1 agonist: -9; M1 PAM parental: 19; CHO-K1 Ca antag: -5; M1 ag parental: 0; M1 antag: -4

Results for CCOC(=O)c1c(N2C(=O)Nc3ccccc3N2O)n[nH]c1-c1cccc(Cl)c1 ?
M1 PAM: -4; CHRM1 agonist: -6; M1 PAM parental: -16; CHO-K1 Ca antag: 24*; M1 ag parental: 0; M1 antag: 1

How did COc1ccc(/C(C)=N/OCC(=O)Nc2nc3ccccc3s2)cc1OC do in these assays?
M1 PAM: -9; CHRM1 agonist: -3; M1 PAM parental: 13; CHO-K1 Ca antag: 2; M1 ag parental: 19*; M1 antag: 12

How did Cc1ccc(NC(=O)C(OC(=O)c2ccc(O)cc2)c2ccccc2)cc1Cl (stereo not drawn) do in these assays?
M1 PAM: 11; CHRM1 agonist: -6; M1 PAM parental: 27; CHO-K1 Ca antag: -12; M1 ag parental: 0; M1 antag: -5

How did CCOc1cc(/C=C2\SC(=S)N(Nc3ccccc3)C2=O)ccc1O do in these assays?
M1 PAM: 4; CHRM1 agonist: 29*; M1 PAM parental: -2; CHO-K1 Ca antag: 21; M1 ag parental: 13; M1 antag: 2

What do the screens show for `CC1=C(C(=O)N2CCOCC2)CC(CC(=O)NCCc2ccccn2)C(=O)N1Cc1ccc(C(C)(C)C)cc1` (stereo not drawn)?
M1 PAM: 0; CHRM1 agonist: -6; M1 PAM parental: 3; CHO-K1 Ca antag: -6; M1 ag parental: 1; M1 antag: 1

How did COc1ccc(N(C)S(=O)(=O)c2cccc(C(=O)N3CCN(S(=O)(=O)c4ccc(C)cc4)CC3)c2)cc1 do in these assays?
M1 PAM: -9; CHRM1 agonist: -1; M1 PAM parental: -15; CHO-K1 Ca antag: 9; M1 ag parental: 7; M1 antag: 10
